Among the test systems are DU-145 prostate; K-562 leukemia; MALME-3M melanoma; MDA-MB-231 breast; RXF 393 renal; SF-268 CNS; SF-295 CNS; SF-539 CNS; UACC-257 melanoma; M14 melanoma; HCT-15 colon; HT29 colon; SNB-75 CNS; SNB-19 CNS; U251 CNS; PC-3 prostate; SK-MEL-5 melanoma; UACC-62 melanoma; LOX IMVI melanoma; SK-MEL-28 melanoma.
Assay in all cases: NCI-60 one-dose screen, 48 h (100 = growth as untreated, 0 = no growth, -100 = all killed)
What all share (conditions): 10 µM unless noted

About 83,000 compounds went through this panel and 20% of them were active in at least one assay; those are over-represented in the sample as a whole.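 Compound tested at a single concentration for 48 hours in 96-well plates; a percent growth value below 10 was scored as active.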 Unmarked numbers belong to inactive results. Activity calls are given as the source filed them.

The results in this text go back to PubChem BioAssay (NCI).

Turning to `Oc1c(Cl)cc(Cl)cc1/C=N/Nc1nnc(N/N=C/c2cc(Cl)cc(Cl)c2O)c2ccccc12`, the growth in the test with DU-145 prostate was 21.8%; with K-562 leukemia, 9.41% (active); with MALME-3M melanoma it was 10.4%; in the test with MDA-MB-231 breast it was 21.3%; in the test with RXF 393 renal, -16.3% (active); in the test with SF-268 CNS, 6.61% (active). Further, the growth in the test with SF-295 CNS was -1.51% (active); in the test with SF-539 CNS it was -17.7% (active); in the test with UACC-257 melanoma it was 38.5%; in the test with M14 melanoma, 5.83% (active); in the test with HCT-15 colon, 20.6%; with HT29 colon it was 23.7%. In addition, the growth in the test on SNB-75 CNS is 13%; with SNB-19 CNS, 12.8%; with U251 CNS, 21%; with PC-3 prostate, 16.3%; in the test with SK-MEL-5 melanoma it was -46.8% (active); with UACC-62 melanoma, 13.2%. Also, the growth is -52.3% (active) in the test with LOX IMVI melanoma and 22.9% in the test on SK-MEL-28 melanoma.
Regarding `O=Cc1ccc([N+](=O)[O-])s1`, the growth was 110% in the test on DU-145 prostate; 75.4% with K-562 leukemia; 115% with MALME-3M melanoma; 85.2% in the test on MDA-MB-231 breast; 123% with RXF 393 renal; 96.6% in the test with SF-268 CNS. Further, the growth in the test on SF-295 CNS is 107%; in the test on SF-539 CNS, 86.5%; in the test on UACC-257 melanoma, 97.3%; in the test with M14 melanoma, 92%; with HCT-15 colon, 48.7%; in the test on HT29 colon, 55.4%. Also, the growth in the test on SNB-75 CNS was 85.8%; in the test with SNB-19 CNS, 91.4%; with U251 CNS it was 89.6%; with PC-3 prostate, 92.6%; with SK-MEL-5 melanoma, 102%; with UACC-62 melanoma, 80.2%. The growth in the test on LOX IMVI melanoma is 85.8%; in the test on SK-MEL-28 melanoma, 99.5%.
In the case of `C=C1C(=O)O[C@H]2[C@H]1CC/C(COC(=O)N[C@H]1C[C@H](O[C@H]3C[C@](O)(C(=O)CO)Cc4c(O)c5c(c(O)c43)C(=O)c3c(OC)cccc3C5=O)O[C@@H](C)[C@H]1O)=C\CC[C@@]1(C)O[C@@H]21`, the growth with DU-145 prostate was 69%; with K-562 leukemia, 7.56% (active); in the test with MALME-3M melanoma it was -28.6% (active); in the test on MDA-MB-231 breast it was 11%; in the test with RXF 393 renal it was 19.2%; in the test on SF-268 CNS, 64.2%. Besides, the growth in the test with SF-295 CNS is 102%; in the test on SF-539 CNS, 20.8%; with UACC-257 melanoma it was 61.4%; in the test on M14 melanoma, 82.6%; in the test with HCT-15 colon, 99.2%; with HT29 colon it was 25.2%. For the same molecule, the growth in the test with SNB-75 CNS was 56.4%; in the test with SNB-19 CNS it was 68.4%; with U251 CNS, 45.3%; in the test with PC-3 prostate, 78%; in the test on SK-MEL-5 melanoma it was 68.3%; in the test with UACC-62 melanoma, 34.6%. For the same molecule, the figures for the growth in the test with LOX IMVI melanoma and with SK-MEL-28 melanoma were 0.614% (active) and 9.44% (active), respectively.
As for `CC1(c2ccccc2O)NN=C(/N=C/c2cccc([N+](=O)[O-])c2)N1C(Cc1c[nH]c2ccccc12)C(=O)O` (stereo not given), the growth with DU-145 prostate was 114%; with K-562 leukemia, 89.8%; with MALME-3M melanoma, 94.1%; in the test on MDA-MB-231 breast it was 80.5%; in the test on RXF 393 renal, 90.9%; in the test on SF-268 CNS, 95.7%. Besides, the growth is 107% in the test on SF-295 CNS; 99.4% in the test on SF-539 CNS; 90.6% in the test with UACC-257 melanoma; 92% in the test on M14 melanoma; 98.7% with HCT-15 colon; 102% in the test on HT29 colon. Moreover, the growth with SNB-75 CNS was 92.3%; in the test with SNB-19 CNS, 96.9%; in the test on U251 CNS, 96.1%; in the test with PC-3 prostate, 76.9%; with SK-MEL-5 melanoma it was 93%; with UACC-62 melanoma, 77.6%. Also, the figures for the growth in the test on LOX IMVI melanoma and in the test on SK-MEL-28 melanoma were 90.5% and 106%, respectively.
As to `CC1=Nc2cnc(Nc3ccc(OCCN4CCCCC4)cc3)nc2Nc2ccccc21`, the growth in the test with DU-145 prostate is 57.8%; in the test with K-562 leukemia, 24.1%; in the test on MALME-3M melanoma it was 58.4%; in the test on MDA-MB-231 breast it was 60.6%; with RXF 393 renal it was 33.6%; in the test with SF-268 CNS, 64.9%. Besides, the growth with SF-295 CNS is 76.5%; in the test with SF-539 CNS, 69.6%; in the test with UACC-257 melanoma it was 87.6%; in the test on M14 melanoma, 50.6%; in the test on HCT-15 colon it was 27.8%; in the test on HT29 colon it was 50.6%. Besides, the growth with SNB-75 CNS was 9.67% (active); in the test with SNB-19 CNS, 87.8%; in the test on U251 CNS it was 76.6%; in the test with PC-3 prostate, 48.7%; in the test on SK-MEL-5 melanoma, 69.2%; in the test on UACC-62 melanoma, 85.7%. Besides, the values for the growth with LOX IMVI melanoma and in the test with SK-MEL-28 melanoma were 47.6% and 99.3%, respectively.
Consider `O=C1C(Cl)=C(Oc2ccccc2)C(=O)c2ccccc21`, for which the growth in the test on DU-145 prostate is 122%; with K-562 leukemia it was 37.2%; in the test with MALME-3M melanoma, 76.3%; with MDA-MB-231 breast, 81.4%; in the test with RXF 393 renal, 96.8%; in the test on SF-268 CNS, 79.3%. The growth with SF-295 CNS was 76.6%; in the test with SF-539 CNS, 75.2%; in the test on UACC-257 melanoma it was 89.9%; in the test with M14 melanoma, 96.2%; with HCT-15 colon it was 70.5%; in the test with HT29 colon, 94.1%. Moreover, the growth with SNB-75 CNS is 73.1%; with SNB-19 CNS it was 58.4%; in the test with U251 CNS, 42.1%; with PC-3 prostate, 47.8%; in the test on SK-MEL-5 melanoma, 74.8%; in the test with UACC-62 melanoma, 53%. For the same molecule, the growth with LOX IMVI melanoma was 85%; with SK-MEL-28 melanoma it was 120%.
For `C/C(=N\NC(=O)c1ccccc1O)c1cccc(/C(C)=N/NC(=O)c2ccccc2O)n1`, the growth in the test on DU-145 prostate is 55.8%; in the test on K-562 leukemia, 57.2%; with MALME-3M melanoma it was 20.9%; in the test on MDA-MB-231 breast, 52.7%; in the test with RXF 393 renal, 93.7%; with SF-268 CNS, 31.8%. For the same molecule, the growth with SF-295 CNS is 7.95% (active); with SF-539 CNS it was -24.4% (active); with UACC-257 melanoma, 87.6%; in the test with M14 melanoma it was 48.6%; in the test on HCT-15 colon, 42.4%; in the test on HT29 colon, 41.2%. Also, the growth in the test on SNB-75 CNS is 74.9%; in the test on SNB-19 CNS, 20%; in the test on U251 CNS, 20%; in the test on PC-3 prostate, 48%; in the test with SK-MEL-5 melanoma, 38%; in the test with UACC-62 melanoma, 52%. The growth in the test on LOX IMVI melanoma is 35.8%; in the test on SK-MEL-28 melanoma, 52.2%.
